Test results taken from PubChem BioAssay (NCATS).
Activity calls are given as the source filed them. Entries that show only a call come without a potency. The call rests on the fitted dose curve; in most records, active means well fitted curve in the direction sought with a large enough effect; inconclusive means small, poorly fitted or top-dose-only effect, or another doubt; inactive means no such curve, though single readings can be large or run the other way.

These molecules were tested against T1, Hexokinase-4 (Homo sapiens) + Glucokinase regulatory protein (Homo sapiens) (UniProt P35557+Q14397) (assay: qHTS assay for inhibitors of recombinant human GCK-GKRP interaction: Diaphorase-coupled assay (AID 743205)). Conditions: G6PDH/diaphorase resorufin fluorescence; series mostly up to 57.5 µM.
Method in brief: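 Inhibitors of the GCK–GKRP complex relieve GKRP suppression of GCK, detected through a G6PDH–diaphorase cascade reducing resazurin. Human GST-GCK and FLAG-GKRP are used at 10 nM with 5 mM glucose and 0.4 mM ATP.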

T1 sequence (P35557 whole entry, looked up): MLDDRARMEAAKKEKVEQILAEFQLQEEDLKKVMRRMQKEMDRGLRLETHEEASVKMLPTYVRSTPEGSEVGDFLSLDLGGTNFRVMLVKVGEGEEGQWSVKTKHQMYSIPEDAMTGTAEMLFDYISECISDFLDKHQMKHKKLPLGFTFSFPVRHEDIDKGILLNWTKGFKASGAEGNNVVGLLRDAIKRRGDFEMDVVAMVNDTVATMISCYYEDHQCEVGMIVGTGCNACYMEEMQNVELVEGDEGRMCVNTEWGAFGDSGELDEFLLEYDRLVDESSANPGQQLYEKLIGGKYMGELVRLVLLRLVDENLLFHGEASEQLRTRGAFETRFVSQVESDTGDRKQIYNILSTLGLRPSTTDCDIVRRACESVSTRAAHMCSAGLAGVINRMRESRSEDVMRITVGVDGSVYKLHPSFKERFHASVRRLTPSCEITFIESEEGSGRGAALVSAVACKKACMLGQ
T1 sequence (Q14397 whole entry, looked up): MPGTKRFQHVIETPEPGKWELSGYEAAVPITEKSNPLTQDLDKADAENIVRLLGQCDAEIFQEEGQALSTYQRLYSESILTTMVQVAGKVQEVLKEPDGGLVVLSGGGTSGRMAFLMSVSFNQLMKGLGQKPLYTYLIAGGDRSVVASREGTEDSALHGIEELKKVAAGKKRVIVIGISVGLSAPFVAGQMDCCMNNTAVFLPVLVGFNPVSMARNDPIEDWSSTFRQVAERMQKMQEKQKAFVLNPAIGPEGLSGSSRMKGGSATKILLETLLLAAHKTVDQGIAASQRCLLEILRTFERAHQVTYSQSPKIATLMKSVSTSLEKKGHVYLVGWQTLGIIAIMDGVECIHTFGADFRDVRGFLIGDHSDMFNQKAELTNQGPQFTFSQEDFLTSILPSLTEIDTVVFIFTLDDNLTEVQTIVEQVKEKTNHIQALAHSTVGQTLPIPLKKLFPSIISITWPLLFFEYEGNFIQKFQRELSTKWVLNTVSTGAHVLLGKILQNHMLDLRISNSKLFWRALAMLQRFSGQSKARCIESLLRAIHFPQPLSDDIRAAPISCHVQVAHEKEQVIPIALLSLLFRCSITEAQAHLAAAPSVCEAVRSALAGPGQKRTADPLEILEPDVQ

Compound | Potency
CCN(c1nc(N)c(C(=O)N=C(N)N)nc1Cl)C(C)C | inactive
O[Si](CCCN1CCCCC1)(c1ccc(F)cc1)C1CCCCC1 (stereo unspecified) | inactive
NC(N)=N[C@@H](CCC(=O)O)C(=O)O | inactive
c1ccc(C2CN3CCSC3=N2)cc1 (stereo unspecified) | inactive
O=c1onc2cnc3ccccc3n12 | inactive
NCC(O)c1ccc(O)c(O)c1 (stereo unspecified) | inactive
C[C@](Cc1ccc(O)c(O)c1)(NN)C(=O)O | inactive
O=C1Cc2c([nH]c3ccc(Br)cc23)-c2ccccc2N1 | inactive
OC1(c2ccc(Cl)cc2)CCN(Cc2c[nH]c3ccccc23)CC1 | inactive
COc1cc(CNC(=O)CCCCCCC(C)C)ccc1O | inactive
CC(=O)/C(C)=N/O | inactive
COCc1nc2c([nH]1)c(=O)n(C)c(=O)n2CC(C)C | inactive
C=C1C(=O)O[C@@H]2[C@H]3O[C@]3(C)CCC=C(C)CC[C@@H]12 | inactive
N#Cc1cc([N+](=O)[O-])c2sc(C(N)=O)[n+]([O-])c2c1 | inactive
C=CCn1c(=O)c2c(nc(-c3ccc(S(=O)(=O)O)cc3)n2C)n(C)c1=O | inactive
NC[C@@H]1O[C@H](c2ccccc2)Cc2c1ccc(O)c2O | inactive
CCCCCCN(CCCCCC)C(=O)Cc1c(-c2ccc(F)cc2)[nH]c2ccccc12 | inactive
OC[C@H]1O[C@H](n2cnc3c(N[C@H]4CCC[C@@H]4O)ncnc32)[C@H](O)[C@@H]1O | inactive
Cn1c(=O)c2[nH]c(C3CCCC3)nc2n(C)c1=O | inactive

Compound | Potency
N[C@H](C(=O)O)[C@H](Cc1ccccc1)C(=O)O | inactive
CCCCCCCCCCCCCCC[C@H](O)[C@H](N)CO | inactive
c1ccc(C(NCCNC(c2ccccc2)c2ccccc2)c2ccccc2)cc1 | inactive
CC[C@H](NC(=O)c1c(C)c(-c2ccccc2)nc2ccccc12)c1ccccc1 | inactive
O=C(O)c1ccccc1Nc1cccc(OCc2ccc3ccccc3n2)c1 | inactive
C=CCN1CCc2c(cc(O)c(O)c2Br)[C@@H](c2ccccc2)C1 | inactive
O=c1[nH]c2ccccc2c2ccccc12 | inactive
COc1ccc(-c2cc3ncc(C)n3c(Nc3ncccc3C(N)=O)n2)cc1OC | inactive
CN1CCCC1CCOC(C)(c1ccccc1)c1ccc(Cl)cc1 (stereo unspecified) | inactive
N[C@@H](Cc1c[nH]c2ccccc12)C(=O)O | inactive
COc1ccc(NC(=O)c2ccc(-c3ccc(-c4noc(C)n4)cc3C)cc2)cc1N1CCN(C)CC1 | inactive
COc1ccccc1N1CCN(CCCCN2C(=O)c3ccccc3C2=O)CC1 | inactive
C=CCN1CCc2c(cc(O)c(O)c2Cl)C(c2ccccc2)C1 (stereo unspecified) | inactive
CC(C)NC[C@H](O)COc1cccc2ccccc12 | inactive
CCCC[C@@]1(C2CCCC2)Cc2cc(OCC(=O)O)c(Cl)c(Cl)c2C1=O | inactive
C[C@]12C=CC(=O)C=C1CC[C@@H]1C2=CC[C@]2(C)[C@@H](C(=O)CN3CCN(c4cc(N5CCCC5)nc(N5CCCC5)n4)CC3)CC[C@@H]12 | inactive
N#CC(C#N)=C(N)/C(C#N)=C/c1ccc(O)cc1 | inactive
Cc1cccc(C2CN(C)CCc3c2cc(O)c(O)c3Cl)c1 (stereo unspecified) | inactive
COc1ccc(C(=O)NCc2cccnc2)cc1C(=O)NCc1cccnc1 | inactive

These molecules were tested against T1, Hexokinase-4 (Homo sapiens) + Glucokinase regulatory protein (Homo sapiens) (assay: qHTS assay for inhibitors of recombinant human GCK-GKRP interaction: ADP-Glo assay (AID 743206)). Conditions: ADP-Glo luminescence, 60 min; series mostly up to 76.9 µM.
Method in brief: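 Pin-transferred compounds meet a 15 nM GST-GCK/15 nM FLAG-GKRP/2 uM S6P mix (dispense concentrations). ATP is then added to 0.4 mM final with 5 mM glucose, and the reaction runs 60 min at room temperature. ADP is quantified luminescently.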

Compound | Potency
CCN(c1nc(N)c(C(=O)N=C(N)N)nc1Cl)C(C)C | inactive
O[Si](CCCN1CCCCC1)(c1ccc(F)cc1)C1CCCCC1 (stereo unspecified) | inactive
NC(N)=N[C@@H](CCC(=O)O)C(=O)O | inactive
c1ccc(C2CN3CCSC3=N2)cc1 (stereo unspecified) | inactive
O=c1onc2cnc3ccccc3n12 | inactive
NCC(O)c1ccc(O)c(O)c1 (stereo unspecified) | inactive
C[C@](Cc1ccc(O)c(O)c1)(NN)C(=O)O | inactive
O=C1Cc2c([nH]c3ccc(Br)cc23)-c2ccccc2N1 | inactive
OC1(c2ccc(Cl)cc2)CCN(Cc2c[nH]c3ccccc23)CC1 | inactive
COc1cc(CNC(=O)CCCCCCC(C)C)ccc1O | inactive
CC(=O)/C(C)=N/O | inactive
COCc1nc2c([nH]1)c(=O)n(C)c(=O)n2CC(C)C | inactive
C=C1C(=O)O[C@@H]2[C@H]3O[C@]3(C)CCC=C(C)CC[C@@H]12 | inactive
N#Cc1cc([N+](=O)[O-])c2sc(C(N)=O)[n+]([O-])c2c1 | inactive
C=CCn1c(=O)c2c(nc(-c3ccc(S(=O)(=O)O)cc3)n2C)n(C)c1=O | inactive
NC[C@@H]1O[C@H](c2ccccc2)Cc2c1ccc(O)c2O | inactive
CCCCCCN(CCCCCC)C(=O)Cc1c(-c2ccc(F)cc2)[nH]c2ccccc12 | inactive
OC[C@H]1O[C@H](n2cnc3c(N[C@H]4CCC[C@@H]4O)ncnc32)[C@H](O)[C@@H]1O | inactive
Cn1c(=O)c2[nH]c(C3CCCC3)nc2n(C)c1=O | inactive

Compound | Potency
N[C@H](C(=O)O)[C@H](Cc1ccccc1)C(=O)O | inactive
CCCCCCCCCCCCCCC[C@H](O)[C@H](N)CO | inactive
c1ccc(C(NCCNC(c2ccccc2)c2ccccc2)c2ccccc2)cc1 | inactive
CC[C@H](NC(=O)c1c(C)c(-c2ccccc2)nc2ccccc12)c1ccccc1 | inactive
O=C(O)c1ccccc1Nc1cccc(OCc2ccc3ccccc3n2)c1 | inactive
C=CCN1CCc2c(cc(O)c(O)c2Br)[C@@H](c2ccccc2)C1 | inactive
O=c1[nH]c2ccccc2c2ccccc12 | inactive
COc1ccc(-c2cc3ncc(C)n3c(Nc3ncccc3C(N)=O)n2)cc1OC | inactive
CN1CCCC1CCOC(C)(c1ccccc1)c1ccc(Cl)cc1 (stereo unspecified) | inactive
N[C@@H](Cc1c[nH]c2ccccc12)C(=O)O | inactive
COc1ccc(NC(=O)c2ccc(-c3ccc(-c4noc(C)n4)cc3C)cc2)cc1N1CCN(C)CC1 | inactive
COc1ccccc1N1CCN(CCCCN2C(=O)c3ccccc3C2=O)CC1 | inactive
C=CCN1CCc2c(cc(O)c(O)c2Cl)C(c2ccccc2)C1 (stereo unspecified) | inactive
CC(C)NC[C@H](O)COc1cccc2ccccc12 | inactive
CCCC[C@@]1(C2CCCC2)Cc2cc(OCC(=O)O)c(Cl)c(Cl)c2C1=O | inactive
C[C@]12C=CC(=O)C=C1CC[C@@H]1C2=CC[C@]2(C)[C@@H](C(=O)CN3CCN(c4cc(N5CCCC5)nc(N5CCCC5)n4)CC3)CC[C@@H]12 | inactive
N#CC(C#N)=C(N)/C(C#N)=C/c1ccc(O)cc1 | inactive
Cc1cccc(C2CN(C)CCc3c2cc(O)c(O)c3Cl)c1 (stereo unspecified) | inactive
COc1ccc(C(=O)NCc2cccnc2)cc1C(=O)NCc1cccnc1 | inactive
